Test results taken from PubChem BioAssay AID2778 (National Center for Advancing Translational Sciences (NCATS), 2010).
Records with an inconclusive call do not appear. A number with no mark means an inactive call. The source made the active and inactive calls. Calls follow the shape of the dose curve; as a rule, active = well fitted inhibition curve with a large enough effect; inconclusive = small, poorly fitted or top-dose-only effect, or effect the other way; inactive = flat fitted curve, though single readings scatter.

biological target: Menin (Homo sapiens) (UniProt O00255); experiment: Confirmation of Inhibitors Targeting the Menin-MLL Interaction in MLL Related Leukemias: Confirmation in an HTRF (commercial TR-FRET) Assay using His-tagged menin and biotin-labeled MLL peptide; conditions: His-menin / biotin-MLL peptide binding; series mostly up to 126 µM; activity change, negative = inhibition: at the top concentration
Sequence (O00255 whole entry, looked up): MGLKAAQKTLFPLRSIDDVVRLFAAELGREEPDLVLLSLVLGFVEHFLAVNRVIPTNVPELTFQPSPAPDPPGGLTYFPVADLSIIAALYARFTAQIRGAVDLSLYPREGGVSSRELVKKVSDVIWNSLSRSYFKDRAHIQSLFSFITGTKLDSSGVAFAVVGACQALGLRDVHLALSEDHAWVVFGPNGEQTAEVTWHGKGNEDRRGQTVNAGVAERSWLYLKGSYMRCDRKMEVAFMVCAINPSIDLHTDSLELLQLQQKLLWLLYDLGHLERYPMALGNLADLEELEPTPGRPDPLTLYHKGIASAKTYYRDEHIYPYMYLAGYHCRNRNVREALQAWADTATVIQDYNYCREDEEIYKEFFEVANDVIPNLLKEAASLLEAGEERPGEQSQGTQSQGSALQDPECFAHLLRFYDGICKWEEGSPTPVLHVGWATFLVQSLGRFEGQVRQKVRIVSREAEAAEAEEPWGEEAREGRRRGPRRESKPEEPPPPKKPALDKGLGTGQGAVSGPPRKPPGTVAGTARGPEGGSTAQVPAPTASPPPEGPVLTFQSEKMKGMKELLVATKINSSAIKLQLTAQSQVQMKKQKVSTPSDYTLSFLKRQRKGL
Source text: qHTS Assay for Inhibitors Targeting the Menin-MLL Interaction in MLL Related Leukemias
NIH Chemical Genomics Center [NCGC]
NIH Molecular Libraries Probe Centers Network [MLPCN]
Assay Submitter (PI): Jolanta Grembecka, Tomasz Cierpicki, University of Virginia
Translocations of the MLL (Mixed Lineage Leukemia) gene are frequently found in human leukemias affecting both children and adults. Fusion of MLL to one of more than 60 genes results in generation of oncogenic proteins upregulating Hox genes, which are vital to blood cell development. Patients harboring fusion of the MLL gene suffer from aggressive leukemias and respond poorly to available therapies. All of the oncogenic fusion proteins have a preserved N-terminal fragment of MLL that has been identified to interact with menin. It has been recently discovered that association with menin is critical to the leukemogenic activity of the MLL fusion oncoproteins. Selective targeting of the menin-MLL interaction could provide an attractive therapeutic approach to develop novel drugs for MLL-related leukemias. Small molecules blocking the menin-MLL interaction should reverse the oncogenic potential of MLL fusion proteins.
We have developed and optimized a fluorescence polarization-based assay for the identification of Menin-MLL inhibitors. The assay was run employing two different MLL-derived peptides. The present assay uses a 12 amino acid peptide labeled with fluorescein at its N-terminus. This peptide consists of the menin high affinity binding motif from MLL and is potently bound by menin. Another peptide with a mutated sequence, labeled with Texas Red, was used in parallel as a less stringent screen for inhibitors.
The present assay uses an alternate technology to confirm hits from the primary screen - homogeneous time resolved fluorescence (HTRF).
The Menin protein, the MLL-wild type (w.t.) derived peptide (N-terminal 12 amino acids), the MLL-derived peptide labeled with Texas Red and the MLL-w.t. peptide labeled with Fluorescein were kindly supplied by laboratory of Dr. Jolanta Grembecka, University of Virginia. All protein and peptide solutions were stored in single use aliquots at -80C. The Eu3+ Cyrptate-conjugated mouse monoclonal antibody anti-6 Histidine (Eu3+-AB) and the Streptavidin-XL665 conjugate (XL665) were purchased from Cisbio International (Bedford, MA). All antibody and XL665 conjugate solution stocks were stored in single use aliquots at -20C. The Buffer components for all assays were purchased from Sigma-Aldrich (St. Louis, MO) and Invitrogen (Carlsbad, CA).
1. HTRF reaction buffer: 50 mM Tris-HCl pH 7.5, 50 mM NaCl, 1mM DTT.
Before use, 0.05% BSA is added.
2. His6-Menin protein, MLL-w.t. labeled with biotin.
Stored in singe use aliquots at -80C.
3. MLL-w.t. unlabeled peptide as positive control: 10 uM final in HTRF buffer.
1. Prepare His6-Menin at 200 nM, MLL-w.t.-biotin at 80 nM in HTRF buffer.
2. Prepare His6-Menin at 200 nM, MLL-w.t.-biotin at 80 nM and 10 uM MLL-w.t. unlabeled mixture in HTRF buffer.
3. Dispense 10 ul per well of reagent in step 1 in columns 2, 4-24 in a black 384 well plate, dispense 10 ul per well of reagents from steps 2 in column 1. Incubate plate at ambient for 15 minutes.
4. Transfer 1 uL per well of compound to plate and incubate at ambient for 1 hr.
5. Dispense 10uL of the donor (6His-Cryptate, 3.5 nM final conc.) and acceptor (SA_XL, 10nM final conc.) complex in the HTRF buffer with 0.01% BSA. Incubate for 1h.
% is scaled to controls: 0 for no effect and ±100 for the full control effect; potency is read from the fitted curve at half-maximal effect.

SMILES	activity change, negative = inhibition	Potency
CCc1ccc(CNC(=O)CCS(=O)(=O)Cc2ccccc2F)cc1	3.6%	
CN(C)[C@H]1C(=O)C(C(=O)NCN2CCCC2)=C(O)[C@]2(O)C(=O)C3=C(O)c4c(O)cccc4[C@](C)(O)[C@H]3C[C@H]12		70.7 µM (active)
Cc1cc(C)c2c(=O)cc(C(=O)NCc3ccccc3)oc2c1	-13.4% [at 383 µM]	
COc1ccccc1CNCC(=O)Nc1ccc(C#N)cc1	-1.25% [at 383 µM]	
O=C(Nc1cccn(Cc2c(Cl)cccc2Cl)c1=O)c1c(Cl)cccc1Cl	-10.9% [at 383 µM]	
c1ccc2c(c1)nc(N1CCOCC1)c1c3ccccc3[nH]c21	-9.36% [at 383 µM]	
COC(CSc1nc(N)c2c3c(sc2n1)CN(C)CC3)OC	5.19%	
O=[N+]([O-])c1ccc(S(=O)(=O)c2ccccc2)nc1	1.69% [at 383 µM]	
O=C1C(SCCO)=C(SCCO)C(=O)c2ccccc21		39.8 µM (active)
CCn1ncc(C(=O)Nc2cc(C)on2)c1C	-3.27%	
COc1ccc(C2=C(CN(C)C)C(c3ccccc3)c3ccccc3O2)cc1 (stereo not given)	1.78%	
c1ccc2c(c1)NCC1CCCN21 (stereo not given)	-0.883%	
Cc1ccc(/C=C2\SC(=S)N(CC(=O)Nc3ncc(Cc4ccccc4Cl)s3)C2=O)cc1	-18.7% [at 383 µM]	
COc1cccc(OC)c1NC(=O)CN1CCN(C)CC1	-0.577%	
CCOC(=O)Cn1c2ccccc2n2nc(CCC(=O)O)c(=O)nc12	-0.0741%	
O=C(/C=C/c1ccccc1)NC(NC(=S)Nc1cc(Cl)ccc1Cl)C(Cl)(Cl)Cl (stereo not given)	-16.1% [at 383 µM]	
Cc1nc(N2CCN(C)CC2)c2c3c(sc2n1)CCCC3	0.279%	
CCCC(=O)Nc1cccc(NC(=O)c2ccc([N+](=O)[O-])cc2Cl)c1	-0.708% [at 383 µM]	
COC(=O)c1cc(CNC(=O)CCCSc2ccccc2)ccc1OC	3.68%	
O=c1[nH]nc(Cc2ccc(-c3ccc(Cl)cc3)o2)c2ccccc12	-18.4%	

SMILES	activity change, negative = inhibition	Potency
O=C1Cc2ccccc2Sc2c(OCCN3CCCCC3)cccc21	-10.9%	
Cc1sc2ncnc(NC3CCN(Cc4ccccc4)CC3)c2c1C		126 µM (active)
Cc1ccc(Nc2nc(N)[nH]c(=O)c2N=O)cc1	17.5%	
O=C(O)CCC(=O)Nc1ccc(SSc2ccc(NC(=O)CCC(=O)O)cc2)cc1	7.72% [at 383 µM]	
Cn1c(=O)[nH]c(=O)c2c1nc(Br)n2CCSc1nc2ccccc2o1	-2.42% [at 383 µM]	
O=C1C(Cl)=C(NC(=O)c2ccccc2)C(=O)C(Cl)=C1NC(=O)c1ccccc1	-2.38% [at 383 µM]	
COC(=O)COc1ccc(C(C2C(=O)CC(C)(C)CC2=O)C2C(=O)CC(C)(C)CC2=O)cc1	-6.86%	
Cc1ccc(NS(=O)(=O)c2csc(C(N)=O)c2)cc1C	3.15% [at 383 µM]	
COc1ccc(CCNCc2cc(C)n(-c3ccc(OC)cc3)c2C)cc1	7.98%	
COC(=O)Cc1c(C)nc2nc(-c3ccc(OC)cc3)[nH]n2c1=O	-3.42% [at 383 µM]	
COc1ccc(N(CC(=O)NC2CC3CCC2C3)S(=O)(=O)c2ccc(C)cc2)cc1OC (stereo not given)	5.88%	
Cc1ccc2nc(-c3ccc(NC(=O)COC(=O)c4ccc(Br)o4)cc3)sc2c1	-21.7%	
CCc1ccccc1NC(=O)COc1cccc(-n2cnnn2)c1	2.78% [at 383 µM]	
Cc1ccc(-c2cc(C(=O)Nc3cc(C)ccc3O)no2)cc1	-8.8%	
COC(=O)[C@H](C)NC(=O)c1cc2c(cn1)[nH]c1ccccc12		50.1 µM (active)
Cc1cnc(CNc2ccnc(-c3ccoc3)n2)cn1	-2.59% [at 383 µM]	
O=C1NC(=S)N/C1=C/c1ccc2ccccc2c1	-20.1%	
COc1ccc(NC(=O)NC2(C(=O)N3CCOCC3)CCCCC2)cc1	-4.37%	
CCOC(=O)N1CCN(CCC(=O)c2ccc(Br)cc2)CC1	3.93%	
O=C(Nc1ccc(F)c(Cl)c1)c1cc(-c2ccco2)on1	-9.72%	
